Compounds without any hit were thinned out: in the full panel of roughly 79,000, 15% have a hit. A number with no mark means an inactive call. Rule as the data show it: active = growth inhibition above about 70%; inactive = the rest.
experiment: NCI Yeast Anticancer Drug Screen. Data for the rad50 strain (AID 155);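 also: 0% = growth of vehicle-only cultures of the same strain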; conditions: S. cerevisiae rad50 strain growth inhibition; at 50.0 µM; hits give high values
Method in brief: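 Vehicle-treated cultures provide the reference for the growth inhibition reported for compound-exposed, repair-deficient yeast.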

| SMILES | growth inhibition [%] |
| --- | --- |
| Cc1ccc(S(=O)(=O)N/N=C/c2oc(-c3ccncc3)c(-c3ccncc3)c2[N+](=O)[O-])cc1 | -1.15 |
| O=C1C=C(Nc2cccnc2)c2ccccc2C1=O | 9.5 |
| COc1ccc(-c2coc3cc(O)cc(O)c3c2=O)cc1 | 36.6 |
| Cn1cc(/C=C/C(=O)c2ccccc2[N+](=O)[O-])c2ccccc21 | 7.8 |
| C=CCOC(C)OCC=C | 17.9 |
| O=c1[nH]nnc2ccccc12 | 2.85 |
| COc1ccc(C)c(C2=CCCCC2)c1 | 4.65 |
| C=CCc1ccc(O)c(OC)c1 | 36 |
| O=C1NCC2(CCN(Cc3ccccc3)CC2)N1c1ccccc1 | 7.6 |
| CN(C)c1nc2[nH]ncc2c(=O)[nH]1 | 11.6 |
| Cc1c(-c2ccc3c(c2)COC3)sc(N)c1C#N | 4.7 |
| COc1ccc(NC(=O)CC(=O)N/N=C/c2ccc(N(CCC#N)S(=O)(=O)c3ccccc3)cc2)cc1 | -35.5 |
| CC12CC(=O)C3C(CCC4=CC(=O)CCC43C)C1CC=C2CC(=O)O (stereo not drawn) | -4.8 |
| COc1ccc(C2S/C(=C\c3cccc(O)c3)C(=O)N2NC(=O)Cc2ccccc2)cc1 (stereo not drawn) | -15.3 |
| CCS(=O)(=O)OCCOC | -2.65 |
| O=C1C=C/C(=N/c2ccc(O)o2)c2ccccc21 | 36.8 |
| CCCN1CCc2c([nH]c3cc(OC)ccc23)C1C (stereo not drawn) | 27.9 |
| CC(C)=NC(C(=O)O)C(C)(C)S (stereo not drawn) | -17.6 |
